Settings in all cases: mRNA level, 48 h; actives raise or lower the signal
Read-out in test [1]: Intercellular Adhesion Molecule 1 (ICAM1), ICAM1 (gene 3383)
The experiment in a line: LTEA_HepaRG_ICAM1: Life Technologies and Expression Analysis (LTEA) Assay for Intercellular Adhesion Molecule 1 (ICAM1) using HepaRG (AID 2283507). Put shortly: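 Differentiated human HepaRG cells in serum-free induction medium exposed 48 h in duplicate to 8 half-log concentrations (top 100 uM, 0.5% DMSO). ICAM1 mRNA quantified by TaqMan qRT-PCR, normalized to ACTB, GAPDH and POLR2A; bidirectional fitting versus DMSO.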

Read-out in test [2]: Insulin-like growth factor-binding protein 1 (IGFBP1), IGFBP1 (gene 3484)
The experiment in a line: LTEA_HepaRG_IGFBP1: Life Technologies and Expression Analysis (LTEA) Assay for Insulin-like growth factor-binding protein 1 (IGFBP1) using HepaRG (AID 2283508). Put shortly:
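HepaRG cells, plated 48 h then switched to serum-free induction medium, exposed in duplicate for 48 h to 8-point half-log series from 100 uM in 0.5% DMSO. mRNA measured by qRT-PCR, normalized to ACTB/GAPDH/POLR2A; bidirectional fit versus DMSO.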

Read-out in test [3]: Interleukin 6 (IL6), IL6 (gene 3569)
As to the kind of experiment: LTEA_HepaRG_IL6: Life Technologies and Expression Analysis (LTEA) Assay for Interleukin 6 (IL6) using HepaRG (AID 2283509). Put shortly: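 HepaRG cells exposed in duplicate for 48 h to eight half-log concentrations, top 100 uM, in 0.5% DMSO serum-free induction medium. mRNA measured by qRT-PCR, normalized to ACTB, GAPDH and POLR2A. Bidirectional fit versus DMSO.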

Read-out in test [4]: Interleukin 6 Receptor (IL6R), IL6R (gene 3570)
As to the kind of experiment: LTEA_HepaRG_IL6R: Life Technologies and Expression Analysis (LTEA) Assay for Interleukin 6 Receptor (IL6R) using HepaRG (AID 2283510).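 On AC50: TaqMan qRT-PCR signal normalized to ACTB GAPDH and POLR2A housekeeping genes.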 Put shortly: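 Differentiated HepaRG cells, plated 48 h, then exposed in duplicate for 48 h in serum-free induction medium to 8 half-log concentrations (top 100 uM, 0.5% DMSO). IL6R mRNA measured by TaqMan qRT-PCR, normalized to ACTB/GAPDH/POLR2A; bidirectional fit vs DMSO.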

Read-out in test [5]: JUN Transcription Factor, JUN (gene 3725)
As to the kind of experiment: LTEA_HepaRG_JUN: Life Technologies and Expression Analysis (LTEA) Assay for JUN Transcription Factor using HepaRG (AID 2283513). Put shortly: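 HepaRG cells, 48 h post-plating, exposed 48 h in serum-free induction medium to 8-point half-log series (top 100 uM, 0.5% DMSO), duplicate; mRNA by qRT-PCR (TaqMan, Fluidigm), normalized to ACTB/GAPDH/POLR2A; bidirectional fit vs DMSO.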

Read-out in test [6]: Lipase C (LIPC), LIPC (gene 3990)
As to the kind of experiment: LTEA_HepaRG_LIPC: Life Technologies and Expression Analysis (LTEA) Assay for Lipase C (LIPC) using HepaRG (AID 2283514). Put shortly:
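HepaRG cells, 48 h after plating, treated in duplicate for 48 h in serum-free induction medium over 8 half-log concentrations from 100 uM, 0.5% DMSO. LIPC mRNA by TaqMan qRT-PCR normalized to ACTB/GAPDH/POLR2A; bidirectional fit versus DMSO.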

Read-out in test [7]: Lipoprotein lipase (LPL), LPL (gene 4023)
The experiment in a line: LTEA_HepaRG_LPL: Life Technologies and Expression Analysis (LTEA) Assay for Lipoprotein lipase (LPL) using HepaRG (AID 2283515). Put shortly: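 Differentiated HepaRG cells, plated 48 h, then exposed 48 h in serum-free induction medium to 8 concentrations (top 100 uM, half-log steps) in 0.5% DMSO, duplicate. LPL mRNA measured by qRT-PCR, normalized to ACTB, GAPDH and POLR2A.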

Read-out in test [8]: MicroRNA 122 (MIR122), gene 406906
The experiment in a line: LTEA_HepaRG_MIR122: Life Technologies and Expression Analysis (LTEA) Assay for MicroRNA 122 (MIR122) using HepaRG (AID 2283516). Further: the transcript read is the microRNA miR-122. Put shortly: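 Differentiated human HepaRG cells in serum-free induction medium exposed 48 h to 8 half-log concentrations from 100 uM in 0.5% DMSO, duplicate. MIR122 quantified by Fluidigm TaqMan qRT-PCR, normalised to ACTB, GAPDH, POLR2A; fold change fitted bidirectionally versus DMSO.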

Read-out in test [9]: matrix metalloproteinase-10 (MMP10), MMP10 (gene 4319)
As to the kind of experiment: LTEA_HepaRG_MMP10: Life Technologies and Expression Analysis (LTEA) Assay for matrix metalloproteinase-10 (MMP10) using HepaRG (AID 2283517). Put shortly:
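Differentiated HepaRG cells in serum-free induction medium exposed 48 h in duplicate to 8-point half-log series up to 100 uM in 0.5% DMSO. mRNA quantified by qRT-PCR, normalised to ACTB, GAPDH, POLR2A; bidirectional fit versus DMSO.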

Read-out in test [10]: Paternally Expressed 10 (PEG10), PEG10 (gene 23089)
The experiment in a line: LTEA_HepaRG_PEG10: Life Technologies and Expression Analysis (LTEA) Assay for Paternally Expressed 10 (PEG10) using HepaRG (AID 2283520). Put shortly:
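Differentiated HepaRG cells exposed 48 h in serum-free induction medium to eight half-log concentrations topping at 100 uM, 0.5% DMSO, in duplicate. PEG10 mRNA quantified by TaqMan qRT-PCR, normalized to ACTB, GAPDH and POLR2A; bidirectional fit versus DMSO.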

Read-out in test [11]: Nuclear factor NF-kappa-B p105 subunit (Homo sapiens) (UniProt P19838)
The experiment in a line: LTEA_HepaRG_NFKB1: Life Technologies and Expression Analysis (LTEA) Assay for Nuclear Factor Kappa B Subunit 1 (NFKB1) using HepaRG (AID 2283521).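 On outcome: TaqMan qRT-PCR transcript normalised to ACTB GAPDH and POLR2A housekeeping genes.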 Put shortly:
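NFKB1 transcript was measured by TaqMan qRT-PCR on Fluidigm arrays, normalised to three housekeeping genes and fitted in both directions against 0.5% DMSO. HepaRG cells were dosed in duplicate for 48 h in serum-free induction medium, eight half-log steps from 100 uM.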

Read-out in test [12]: Protein phosphatase 2A (PPP2R4), PTPA (gene 5524)
The experiment in a line: LTEA_HepaRG_PPP2R4: Life Technologies and Expression Analysis (LTEA) Assay for Protein phosphatase 2A (PPP2R4) using HepaRG (AID 2283522). Put shortly:
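Differentiated human HepaRG cells in serum-free induction medium were exposed 48 h to 8 concentrations (top 100 µM, half-log steps, duplicate) in 0.5% DMSO. PPP2R4 mRNA was measured by TaqMan qRT-PCR, normalised to ACTB, GAPDH and POLR2A, and fitted bidirectionally versus DMSO.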

Read-out in test [13]: Phosphatase and tensin (PTEN), PTEN (gene 5728)
The experiment in a line: LTEA_HepaRG_PTEN: Life Technologies and Expression Analysis (LTEA) Assay for Phosphatase and tensin (PTEN) using HepaRG (AID 2283523). Put shortly: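 HepaRG cells, 48 h after plating, exposed in duplicate for 48 h in serum-free induction medium to 8 half-log concentrations up to 100 uM (0.5% DMSO). PTEN mRNA by qRT-PCR, normalized to ACTB, GAPDH, POLR2A; bidirectional fit versus DMSO.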

Read-out in test [14]: solute carrier (SLC22A1), SLC22A1 (gene 6580)
The experiment in a line: LTEA_HepaRG_SLC22A1: Life Technologies and Expression Analysis (LTEA) Assay for solute carrier (SLC22A1) using HepaRG (AID 2283524). Put shortly: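 Differentiated human HepaRG cells in serum-free induction medium, exposed 48 h in duplicate to 8-point half-log series from 100 µM top in 0.5% DMSO. SLC22A1 mRNA by TaqMan qRT-PCR normalized to ACTB, GAPDH, POLR2A; bidirectional fit versus DMSO.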

Read-out in test [15]: Pyruvate Dehydrogenase Kinase 4 (PDK4), PDK4 (gene 5166)
As to the kind of experiment: LTEA_HepaRG_PDK4: Life Technologies and Expression Analysis (LTEA) Assay for Pyruvate Dehydrogenase Kinase 4 (PDK4) using HepaRG (AID 2283525). Put shortly: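 HepaRG cells plated 48 h, then switched to serum-free induction medium and exposed in duplicate for 48 h to 8 half-log concentrations from 100 uM in 0.5% DMSO. PDK4 mRNA measured by qRT-PCR, normalized to ACTB, GAPDH and POLR2A; bidirectional fit versus DMSO.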

Read-out in test [16]: Potassium channel subfamily K member 1 (KCNK1), KCNK1 (gene 3775)
The experiment in a line: LTEA_HepaRG_KCNK1: Life Technologies and Expression Analysis (LTEA) Assay for Potassium channel subfamily K member 1 (KCNK1) using HepaRG (AID 2283511). Put shortly: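 Differentiated HepaRG cells, 48 h exposure in serum-free induction medium with 0.5% DMSO; 8 concentrations, half-log from 100 uM, duplicate. KCNK1 mRNA by qRT-PCR, normalized to ACTB, GAPDH, POLR2A; bidirectional fit vs DMSO.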

Read-out in test [17]: Keratin 19 (KRT19), KRT19 (gene 3880)
As to the kind of experiment: LTEA_HepaRG_KRT19: Life Technologies and Expression Analysis (LTEA) Assay for Keratin 19 (KRT19) using HepaRG (AID 2283512). Put shortly: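 Differentiated HepaRG cells in serum-free induction medium, exposed 48 h in duplicate to 8 half-log concentrations up to 100 uM in 0.5% DMSO. KRT19 mRNA by qRT-PCR, normalized to ACTB, GAPDH, POLR2A; bidirectional fit vs DMSO.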

Read-out in test [18]: MYC, MYC (gene 4609)
As to the kind of experiment: LTEA_HepaRG_MYC: Life Technologies and Expression Analysis (LTEA) Assay for MYC using HepaRG (AID 2283518). Put shortly:
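Differentiated HepaRG cells exposed 48 h in serum-free induction medium to 8 concentrations (top 100 uM, half-log steps; 0.5% DMSO), duplicate. MYC mRNA measured by Fluidigm qRT-PCR, normalized to ACTB, GAPDH, POLR2A; bidirectional fit versus DMSO.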

Read-out in test [19]: matrix metalloproteinase-3 (MMP3), MMP3 (gene 4314)
The experiment in a line: LTEA_HepaRG_MMP3: Life Technologies and Expression Analysis (LTEA) Assay for matrix metalloproteinase-3 (MMP3) using HepaRG (AID 2283519). Put shortly:
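HepaRG cells (~100,000/well) in serum-free induction medium were dosed in duplicate for 48 h with an 8-point half-log series from 100 uM, 0.5% DMSO. MMP3 mRNA was quantified by Fluidigm TaqMan qRT-PCR, normalized to three housekeeping genes.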

Calls of active or inactive are those of the source. How the source made its calls: active means hit-call score of the fitted dose curve at least 0.9, where 1 is the maximum; inactive means score below 0.9.

Nuclear factor NF-kappa-B p105 subunit (Homo sapiens), sequence (P19838 whole entry, looked up): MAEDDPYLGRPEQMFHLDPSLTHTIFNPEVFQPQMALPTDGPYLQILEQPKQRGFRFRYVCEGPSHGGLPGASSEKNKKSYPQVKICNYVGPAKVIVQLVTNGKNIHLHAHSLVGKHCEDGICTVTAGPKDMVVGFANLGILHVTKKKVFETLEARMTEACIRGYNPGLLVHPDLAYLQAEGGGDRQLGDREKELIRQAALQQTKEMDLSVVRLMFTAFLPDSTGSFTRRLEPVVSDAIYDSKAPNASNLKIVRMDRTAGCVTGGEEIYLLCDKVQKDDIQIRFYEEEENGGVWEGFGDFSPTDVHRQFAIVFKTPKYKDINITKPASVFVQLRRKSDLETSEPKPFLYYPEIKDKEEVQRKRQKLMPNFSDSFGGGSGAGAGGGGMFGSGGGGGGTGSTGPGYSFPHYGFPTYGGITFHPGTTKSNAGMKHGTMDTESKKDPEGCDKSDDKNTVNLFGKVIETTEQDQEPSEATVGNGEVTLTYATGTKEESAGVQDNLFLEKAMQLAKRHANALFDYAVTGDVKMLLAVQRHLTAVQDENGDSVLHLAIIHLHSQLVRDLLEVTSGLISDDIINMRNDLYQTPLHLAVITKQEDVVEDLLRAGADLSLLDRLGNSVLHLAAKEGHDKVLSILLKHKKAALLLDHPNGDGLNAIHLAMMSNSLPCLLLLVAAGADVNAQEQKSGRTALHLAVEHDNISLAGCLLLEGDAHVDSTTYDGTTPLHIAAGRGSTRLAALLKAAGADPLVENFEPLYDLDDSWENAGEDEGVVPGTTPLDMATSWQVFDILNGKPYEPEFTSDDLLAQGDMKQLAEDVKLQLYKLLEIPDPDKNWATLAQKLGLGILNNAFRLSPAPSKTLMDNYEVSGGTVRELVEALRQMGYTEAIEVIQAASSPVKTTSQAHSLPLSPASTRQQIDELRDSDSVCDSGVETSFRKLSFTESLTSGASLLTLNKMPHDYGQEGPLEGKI

Regarding `CC(=O)N1CCN(c2ccc(OC[C@H]3CO[C@](Cn4ccnc4)(c4ccc(Cl)cc4Cl)O3)cc2)CC1`, the AC50 in test [1] is 26.6 µM (active); in [2], 15.1 µM (active); in test [3], 31.2 µM (active); in [4], 13.9 µM (active); in [5], 50 µM (active); in test [6] it was 18.3 µM (active). Besides, the AC50 in [7] was 86.3 µM (active); in [8], 13.3 µM (active); in test [9] it was 16.7 µM (active); in test [10] it was 42.5 µM (active); in test [12], 76.6 µM (active); in test [13], 78.8 µM (active). In addition, the AC50 is 13.3 µM (active) in [14] and 11 µM (active) in test [15]. Further, the outcome in [11] was inactive.
In the case of `Cc1cc(F)ccc1-c1cc(N2CC[C@@H](O)[C@H]2CO)ncc1N(C)C(=O)C(C)(C)c1cc(C(F)(F)F)cc(C(F)(F)F)c1`, the AC50 in [1] is 22.4 µM (active); in test [2] it was 70.5 µM (active); in test [3], 48.6 µM (active); in test [5], 74.8 µM (active); in [6], 18.6 µM (active); in test [7], 48.8 µM (active). Besides, the concentration at half-maximal activity (AC50) in test [9] is 68.7 µM (active); in [18] it was 17.3 µM (active); in [12], 21.5 µM (active); in test [13], 66.4 µM (active); in [14], 20.7 µM (active). The compound was called inactive in test [4], in test [16], in test [17], in test [10], in test [11] and in [15].
For `CCN(Cc1cccnc1)C(=O)c1cccc(Cl)c1[C@]1(C)C(=O)N(Cc2ccc(OC)cc2OC)c2ccc(Cl)cc21`, the AC50 in test [1] is 21.2 µM (active); in test [2] it was 17.5 µM (active); in test [3], 24.9 µM (active); in test [4], 19.9 µM (active); in test [16], 15 µM (active); in test [6], 19.9 µM (active). Further, the AC50 was 10.4 µM (active) in test [7]; 17.7 µM (active) in [9]; 10.2 µM (active) in [10]; 26.5 µM (active) in [11]; 10.8 µM (active) in test [12]; 21.7 µM (active) in [14]. In addition, the AC50 in [15] was 22.3 µM (active). In addition, the compound was called inactive in test [5] and in test [13].
Regarding `C[C@]12CC[C@@H]3c4ccc(O)cc4CC[C@H]3[C@@H]1CC[C@H]2O`, the call in test [1], in test [2], in [3], in test [4], in test [16] and in [5] was inactive. Besides, the result in test [7], in [8], in test [9], in [19], in test [12] and in test [13] was inactive. In addition, the result in test [15] was inactive. The AC50 in test [6] is 81.9 µM (active); in test [10], 50 µM (active); in test [14], 71.1 µM (active).

By AC50 is commonly meant the concentration at which the activity in the assay is half-maximal.

The values above are taken from PubChem BioAssay (EPA / NIEHS).
